Measurements published in PubChem BioAssay (NCATS).
A number with no mark means an inactive call. Calls of active or inactive are those of the source. The call rests on the fitted dose curve; in most records, active means well fitted activation curve with a large enough effect; inconclusive means small, poorly fitted or top-dose-only effect; inactive means no such curve, though single readings can be large or run the other way.
Potency means the concentration at half of the fitted maximal effect.

These molecules were tested against Cytochrome P450 3A4 (Homo sapiens) (UniProt P08684) (assay: qHTS Assay for Activators of Cytochrome P450 3A4 (AID 885; further: nearly all actives have a fitted effect of over 65% in size)). Conditions: recombinant CYP3A4, Luciferin-PPXE luminescence, 60 min; series mostly up to 57.1 µM; activity change, positive = activation: at the top concentration.
Sequence of Cytochrome P450 3A4 (Homo sapiens) (P08684 whole entry, looked up): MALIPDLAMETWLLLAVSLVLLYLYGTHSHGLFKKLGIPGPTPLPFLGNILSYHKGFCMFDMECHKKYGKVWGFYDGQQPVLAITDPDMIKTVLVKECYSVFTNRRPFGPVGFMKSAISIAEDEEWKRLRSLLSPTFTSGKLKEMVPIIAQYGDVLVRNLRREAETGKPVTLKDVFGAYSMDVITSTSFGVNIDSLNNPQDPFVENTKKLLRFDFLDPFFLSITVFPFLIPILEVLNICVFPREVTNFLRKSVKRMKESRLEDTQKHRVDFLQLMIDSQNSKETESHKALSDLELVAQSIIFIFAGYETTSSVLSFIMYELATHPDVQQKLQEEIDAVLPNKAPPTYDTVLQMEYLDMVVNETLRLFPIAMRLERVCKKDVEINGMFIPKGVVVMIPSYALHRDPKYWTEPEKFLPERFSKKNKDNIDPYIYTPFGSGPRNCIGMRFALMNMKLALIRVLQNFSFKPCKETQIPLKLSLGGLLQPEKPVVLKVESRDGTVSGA
Description: NIH Molecular Libraries Screening Centers Network [MLSCN]
NIH Chemical Genomics Center [NCGC]
The P450 gene superfamily is involved in the metabolism and clearance of xenobiotics. This assay used human CYP3A4 to measure the dealkylation of luciferin-6' phenylpiperazinylyl (Luciferin-PPXE; […]) to luciferin. The luciferin is then measured by luminescence after the addition of a luciferase detection reagent. Luciferin-PPXE concentration in the assay was equal to its KM for CYP3A4. Inhibitors and some substrates limit the production of luciferin, and decrease measured luminescence; activators increase the production of luciferin and luminescence.
NCGC Assay Protocol Summary:
Two uL of enzyme and substrate mix (final concentrations: 20nM CYP3A4, 25uM Luciferin-PPXE, 200mM KPO4) were dispensed into a white, solid bottom 1536-well microtiter plate. 23nL of compound was transferred by a pin tool. The plate was incubated at RT for 10 min. Two uL of an NADPH regeneration solution (Promega supplied reagent) was dispensed and the reaction was allowed to continue for 60 min at RT. Then the reaction was stopped by reconstituted luciferin detection buffer. After another 20 min of incubation the plate was read on the ViewLux (Perkin Elmer) at 60 sec exposure and 2x2 binning. This protocol was carried out with Promega-Glo reagents and further information can be found at http://www.promega.com/tbs/tb325/tb325.pdf. Data were normalized to the to AC100 inhibition (57 uM ketoconazole).
Keywords: P450, CYP2D6, Luciferase, MLSMR, MLSCN, NIH Roadmap, qHTS, NCGC
In the case of `c1ccc2c(c1)CC(N1CCN(c3cccc4c3OCCO4)CC1)C2`, the Potency is reported as 25.1 µM (active).
In the case of `CCCc1c(-c2ccc(O)cc2)nn(-c2ccc(O)cc2)c1-c1ccc(O)cc1`, the “activity change, positive = activation” value is reported as -83.4%.
`O=c1[nH]ccc2c(O)cccc12` was tested, and the “activity change, positive = activation” value was -30.4%.
`COc1cc2c(CCNC(C)=O)c[nH]c2cc1O` was tested, and the “activity change, positive = activation” value was -44.8%.
With `CCCCCCN(CCCCCC)C(=O)Cc1c(-c2ccc(F)cc2)[nH]c2ccccc12` the “activity change, positive = activation” value was -109%.
`Oc1ccc(Cn2cc[nH]c2=S)cc1` was tested, and the “activity change, positive = activation” value was -35.5%.
With `c1ccc(C(NCCNC(c2ccccc2)c2ccccc2)c2ccccc2)cc1` the Potency was 5.01 µM (active).
In the case of `CCCCOC(=O)NS(=O)(=O)c1sc(CC(C)C)cc1-c1ccc(Cn2c(CC)nc3c(C)cc(C)nc32)cc1`, the “activity change, positive = activation” value is reported as -81.9%.
With `CCCOC(=O)c1c(-c2ccccc2)nc(CC)c(C(=O)SCC)c1CCC` the “activity change, positive = activation” value was -89.6%.
`CN1CCN(c2nc3cc(C(F)(F)F)ccc3n3cccc23)CC1` was tested, and the “activity change, positive = activation” value was -33.3%.
With `CC(C)(C)c1cc(/C=C(\C#N)C(N)=S)cc(C(C)(C)C)c1O` the “activity change, positive = activation” value was -101%.
`COc1cc(N)c(Cl)cc1C(=O)OCCN1CCCCC1` was tested, and the “activity change, positive = activation” value was -92.6%.
Work on `O=c1[nH]c(=S)[nH]c(-c2ccccc2)c1Cc1c(O)ccc2ccccc12` yielded an activity change, positive = activation of -42.7% [at 11.4 µM].
For `[Li+]`, the “activity change, positive = activation” value was -48.4%.
`Cc1nc2c(OCc3ccccc3)cccn2c1CC#N` was tested, and the “activity change, positive = activation” value was -66.5%.
For `CC(C)(CO)Cc1cc(C(C)(C)C)c(O)c(C(C)(C)C)c1`, the “activity change, positive = activation” value was -104%.
For `Cc1nc(N=Nc2cc(S(=O)(=O)O)c3cc([N+](=O)[O-])cc(S(=O)(=O)O)c3c2)c(COP(=O)(O)O)c(C=O)c1O`, the “activity change, positive = activation” value was -30.1%.
With `O=c1onc2cnc3ccccc3n12` the “activity change, positive = activation” value was -81.1%.
For `CCN(CC)CCCCCCCCOC(=O)c1cc(OC)c(OC)c(OC)c1`, the “activity change, positive = activation” value was -42.9%.
With `O=C(N[C@@H](Cc1ccccc1)C(=O)CCl)OCc1ccccc1` the “activity change, positive = activation” value was -31.8%.
In the case of `CC(=O)NCCc1c[nH]c2ccc(O)cc12`, the Potency is reported as “inactive”.
With `N[C@H](C(=O)O)[C@H](O)C(=O)O` the “activity change, positive = activation” value was -40.8%.
With `O=C(O)c1ccccc1Nc1cccc(OCc2ccc3ccccc3n2)c1` the “activity change, positive = activation” value was -90.4%.
`CCCCCCCC/C=C\CCCCCCCC(=O)NCCc1ccc(O)c(O)c1` was tested, and the “activity change, positive = activation” value was -82.1%.
With `CCSC(=N)N` the “activity change, positive = activation” value was -30.5%.
For `Nc1ccc2c3c(cccc13)C(=O)NC2=O`, the “activity change, positive = activation” value was -46.8%.
In the case of `N#C/C(=C\c1ccc(O)c(O)c1)C(=O)NCCc1ccccc1`, the “activity change, positive = activation” value is reported as -82.2%.
For `COc1ccc2c(c1)c(CC(=O)O)c(C)n2Cc1ccc(Cl)cc1`, the “activity change, positive = activation” value was -31%.
In the case of `COc1ccccc1N1CCN(CCCCNC(=O)c2ccc3ccccc3c2)CC1`, the “activity change, positive = activation” value is reported as -46.3%.
With `c1ccc(CN2CCC3(CCCc4ccccc43)CC2)cc1` the Potency was 25.1 µM (active).
For `NC(=Nc1ccccc1)NC(=O)c1nc(Cl)c(N)nc1N`, the “activity change, positive = activation” value was -30.5%.
With `NC1CONC1=O` (stereo not given) the “activity change, positive = activation” value was -49.4%.
In the case of `COc1cc(/C=C(\C#N)C(=O)c2ccc(O)c(O)c2)cc(I)c1O`, the “activity change, positive = activation” value is reported as -49.5%.
With `CCCCCCCCCCC(C)(C)C(=O)Nc1c(OC)cc(OC)cc1OC` the “activity change, positive = activation” value was -82.2%.
For `CCN(CC)CCOC(=O)c1cc(Cl)c(N)cc1OC`, the “activity change, positive = activation” value was -30.1%.
In the case of `NC(N)=NC(N)=Nc1cccc(Cl)c1`, the “activity change, positive = activation” value is reported as -38.1%.
In the case of `Cc1nc(N=Nc2ccc(C(=O)O)cc2)c(COP(=O)(O)O)c(C=O)c1O`, the “activity change, positive = activation” value is reported as -35.9%.
For `C=C1C(=O)O[C@@H]2[C@H]3O[C@]3(C)CCC=C(C)CC[C@@H]12`, the “activity change, positive = activation” value was -48%.
In the case of `CCn1c(=O)[nH]c2cc(Cl)c(Cl)cc21`, the “activity change, positive = activation” value is reported as -61.4%.
With `O=S(=O)(c1cccc2c(Cl)cccc12)N1CCCNCC1` the Potency was “inactive”.
